Screening results: PubChem, Broad Institute
A selection follows.
aSyn UTR act – Activators working through SNCA 5'UTR binding (MLPCN) | alpha-synuclein 5'UTR reporter, activators screen | activity score, % (tested at 7.5 µM), hits read low | hit rate 7.1% among 300,000 | AID 1814; in the data active means activity score below about -60%
An asterisk follows results filed as active.

For COc1ccc(CNC(=O)c2cc(C3CC3)on2)cc1 the results were aSyn UTR act -106*.
`CC1CCN(c2ccc(C(=O)NCc3cccs3)cn2)CC1` gave aSyn UTR act -106*.
`CC(=O)Nc1ccc(C#Cc2ccc(NC(C)=O)cc2)cc1` gave aSyn UTR act 74.
Cc1cccc(C=Nc2ccc3c(c2)oc2ccccc23)c1O was read as aSyn UTR act -166*.
Screening COc1cc(C)ccc1OCCOc1ccccc1Cl returned aSyn UTR act -208*.
For COc1ccc(NC(=O)c2ccc(C)cc2Cl)c([N+](=O)[O-])c1 the results were aSyn UTR act -131*.
Screening COc1ccc2nc(NC(=O)Nc3ccccc3OC)sc2c1 returned aSyn UTR act -89*.
For COc1ccccc1/C=C/C(=O)c1ccc(NC(C)=O)cc1 the results were aSyn UTR act -205*.
`CCCC(=O)NC(c1ccccc1)c1ccc2cccnc2c1O` (stereo not given) gave aSyn UTR act 65.
Screening O=C(c1ccccc1)N1CCN(c2ncnc3c(-c4ccccc4)nsc23)CC1 returned aSyn UTR act -125*.
`Cn1nnnc1SCC(=O)Nc1ccc2c(c1)OCO2` gave aSyn UTR act -99*.
Screening Nc1ccc(O)c2c(=O)cc(-c3ccccc3Cl)oc12 returned aSyn UTR act -100*.
`Fc1ccc(N2Cc3ccsc3C=N2)cc1` gave aSyn UTR act -64*.
`O=C(NCCCN1CCCC1=O)C(=O)Nc1cccc(F)c1` gave aSyn UTR act -107*.
Screening CCNc1nc(-c2ccc(Cl)cc2)cs1 returned aSyn UTR act -169*.
Screening O=C(Nc1ccc2c(c1)OCO2)c1ccc(Br)s1 returned aSyn UTR act -240*.
Screening COC(=O)c1sccc1NC(=O)/C=C/c1ccc(Cl)cc1Cl returned aSyn UTR act -206*.
Screening CC1CN(C(=O)/C=C/c2ccc([N+](=O)[O-])s2)CC(C)O1 (stereo not given) returned aSyn UTR act -82*.
Screening Cc1cccn2c(=O)c(C=Nc3ccc(Cl)cc3)c(NCCO)nc12 returned aSyn UTR act -91*.
Screening Cc1ccc(S(=O)(=O)N2CCCC2CNC(=O)C(=O)Nc2ccc(F)cc2)cc1 (stereo not given) returned aSyn UTR act -74*.
For Cc1ccc(Cn2cccc(NC(=O)c3ccco3)c2=O)cc1 the results were aSyn UTR act -78*.
`CCc1nc(N)nc(N)c1-c1ccc(Cl)cc1` gave aSyn UTR act 85.
`Cc1ccc(-c2nc(NC(=O)c3nn(C)cc3[N+](=O)[O-])sc2C)cc1` gave aSyn UTR act 99.
Nc1ccc(C#Cc2ccc3sc4ccccc4c(=O)c3c2)cc1 was read as aSyn UTR act -190*.
For O=[N+]([O-])c1cccc(-c2nnn(C34CC5CC(CC(C5)C3)C4)n2)c1 the results were aSyn UTR act -82*.
For O=C(Nc1ccc(F)cc1Cl)c1ccc2c(=O)n3c(nc2c1)CCCCC3 the results were aSyn UTR act -144*.
Screening O=C(NC(=S)Nc1ccccc1Br)c1ccco1 returned aSyn UTR act -86*.
`O=C(NC1CCCCC1)C(c1cccnc1)N(C(=O)CCl)c1cccc(Cl)c1` (stereo not given) gave aSyn UTR act -81*.
For O=C(Nc1cccc(Cl)c1)ON=C1c2ccccc2-c2ccccc21 the results were aSyn UTR act -66*.
For COc1cc(OC)cc(C(=O)Nc2nc3ccc(S(C)(=O)=O)cc3s2)c1 the results were aSyn UTR act -149*.
Screening COc1ccc(-c2cn3ccc4ccccc4c3n2)cc1 returned aSyn UTR act -103*.
For COc1ccc(-n2ncc(Cl)c(Cl)c2=O)cc1 the results were aSyn UTR act -155*.
`O=C(CSc1ccccn1)Nc1ccc2ccccc2c1` gave aSyn UTR act -159*.
`Cc1occc1C(=O)NCCCc1ccccc1` gave aSyn UTR act -71*.
Screening COc1ccc(-c2nc3ccccc3s2)cc1NC(C)=O returned aSyn UTR act -127*.
CCOC(=O)Cn1cnc(-c2ccc([N+](=O)[O-])cc2)c1 was read as aSyn UTR act -77*.
Fc1cccc(NC(=S)NNc2ccccc2)c1 was read as aSyn UTR act -140*.
CCCCCCCCCCOC(=O)Cn1c(COc2ccccc2OC)[n+](C)c2ccccc21 was read as aSyn UTR act 81.
Cc1cccc(C(=O)Nc2cccc(C(=O)N/N=C/c3ccc4c(c3)OCO4)c2)c1 was read as aSyn UTR act -109*.
Fc1ccc(OCc2nc3ccccc3s2)cc1 was read as aSyn UTR act -178*.
`CCn1c(SCC(O)c2ccccc2)nnc1-c1ccccc1` (stereo not given) gave aSyn UTR act -70*.
For O=C(Nc1cccc(Br)c1)c1ccc(OC2CSC2)cc1 the results were aSyn UTR act -198*.
`O=C(CSc1nnc(-c2ccccc2Cl)o1)N1CCCC1` gave aSyn UTR act -68*.
For CC(=O)N(C)c1ccc(N=Nc2c(C)[nH]n(C(N)=S)c2=O)cc1 the results were aSyn UTR act -112*.
